According to the supplement of paper PMC11732987, “Enantioselective OTUD7B fragment discovery through chemoproteomics screening and high-throughput optimisation” (Communications Chemistry, 2025):

Tests used:
Assay in all cases: log2 ratio of Biotin-Ahx-Ub-VS probe labelling (fragment/DMSO); higher = less target engagement (more negative = stronger competition), active = hit call of the paper (q ≤ 0.05, log2 ratio ≤ -1)
Settings in all cases: compound concentration: 200 uM; treatment time: 3 h
[1] = biological target: USP34 (UniProt Q70CQ2)
Sequence of USP34 (Q70CQ2 whole entry, the tested form may be a part): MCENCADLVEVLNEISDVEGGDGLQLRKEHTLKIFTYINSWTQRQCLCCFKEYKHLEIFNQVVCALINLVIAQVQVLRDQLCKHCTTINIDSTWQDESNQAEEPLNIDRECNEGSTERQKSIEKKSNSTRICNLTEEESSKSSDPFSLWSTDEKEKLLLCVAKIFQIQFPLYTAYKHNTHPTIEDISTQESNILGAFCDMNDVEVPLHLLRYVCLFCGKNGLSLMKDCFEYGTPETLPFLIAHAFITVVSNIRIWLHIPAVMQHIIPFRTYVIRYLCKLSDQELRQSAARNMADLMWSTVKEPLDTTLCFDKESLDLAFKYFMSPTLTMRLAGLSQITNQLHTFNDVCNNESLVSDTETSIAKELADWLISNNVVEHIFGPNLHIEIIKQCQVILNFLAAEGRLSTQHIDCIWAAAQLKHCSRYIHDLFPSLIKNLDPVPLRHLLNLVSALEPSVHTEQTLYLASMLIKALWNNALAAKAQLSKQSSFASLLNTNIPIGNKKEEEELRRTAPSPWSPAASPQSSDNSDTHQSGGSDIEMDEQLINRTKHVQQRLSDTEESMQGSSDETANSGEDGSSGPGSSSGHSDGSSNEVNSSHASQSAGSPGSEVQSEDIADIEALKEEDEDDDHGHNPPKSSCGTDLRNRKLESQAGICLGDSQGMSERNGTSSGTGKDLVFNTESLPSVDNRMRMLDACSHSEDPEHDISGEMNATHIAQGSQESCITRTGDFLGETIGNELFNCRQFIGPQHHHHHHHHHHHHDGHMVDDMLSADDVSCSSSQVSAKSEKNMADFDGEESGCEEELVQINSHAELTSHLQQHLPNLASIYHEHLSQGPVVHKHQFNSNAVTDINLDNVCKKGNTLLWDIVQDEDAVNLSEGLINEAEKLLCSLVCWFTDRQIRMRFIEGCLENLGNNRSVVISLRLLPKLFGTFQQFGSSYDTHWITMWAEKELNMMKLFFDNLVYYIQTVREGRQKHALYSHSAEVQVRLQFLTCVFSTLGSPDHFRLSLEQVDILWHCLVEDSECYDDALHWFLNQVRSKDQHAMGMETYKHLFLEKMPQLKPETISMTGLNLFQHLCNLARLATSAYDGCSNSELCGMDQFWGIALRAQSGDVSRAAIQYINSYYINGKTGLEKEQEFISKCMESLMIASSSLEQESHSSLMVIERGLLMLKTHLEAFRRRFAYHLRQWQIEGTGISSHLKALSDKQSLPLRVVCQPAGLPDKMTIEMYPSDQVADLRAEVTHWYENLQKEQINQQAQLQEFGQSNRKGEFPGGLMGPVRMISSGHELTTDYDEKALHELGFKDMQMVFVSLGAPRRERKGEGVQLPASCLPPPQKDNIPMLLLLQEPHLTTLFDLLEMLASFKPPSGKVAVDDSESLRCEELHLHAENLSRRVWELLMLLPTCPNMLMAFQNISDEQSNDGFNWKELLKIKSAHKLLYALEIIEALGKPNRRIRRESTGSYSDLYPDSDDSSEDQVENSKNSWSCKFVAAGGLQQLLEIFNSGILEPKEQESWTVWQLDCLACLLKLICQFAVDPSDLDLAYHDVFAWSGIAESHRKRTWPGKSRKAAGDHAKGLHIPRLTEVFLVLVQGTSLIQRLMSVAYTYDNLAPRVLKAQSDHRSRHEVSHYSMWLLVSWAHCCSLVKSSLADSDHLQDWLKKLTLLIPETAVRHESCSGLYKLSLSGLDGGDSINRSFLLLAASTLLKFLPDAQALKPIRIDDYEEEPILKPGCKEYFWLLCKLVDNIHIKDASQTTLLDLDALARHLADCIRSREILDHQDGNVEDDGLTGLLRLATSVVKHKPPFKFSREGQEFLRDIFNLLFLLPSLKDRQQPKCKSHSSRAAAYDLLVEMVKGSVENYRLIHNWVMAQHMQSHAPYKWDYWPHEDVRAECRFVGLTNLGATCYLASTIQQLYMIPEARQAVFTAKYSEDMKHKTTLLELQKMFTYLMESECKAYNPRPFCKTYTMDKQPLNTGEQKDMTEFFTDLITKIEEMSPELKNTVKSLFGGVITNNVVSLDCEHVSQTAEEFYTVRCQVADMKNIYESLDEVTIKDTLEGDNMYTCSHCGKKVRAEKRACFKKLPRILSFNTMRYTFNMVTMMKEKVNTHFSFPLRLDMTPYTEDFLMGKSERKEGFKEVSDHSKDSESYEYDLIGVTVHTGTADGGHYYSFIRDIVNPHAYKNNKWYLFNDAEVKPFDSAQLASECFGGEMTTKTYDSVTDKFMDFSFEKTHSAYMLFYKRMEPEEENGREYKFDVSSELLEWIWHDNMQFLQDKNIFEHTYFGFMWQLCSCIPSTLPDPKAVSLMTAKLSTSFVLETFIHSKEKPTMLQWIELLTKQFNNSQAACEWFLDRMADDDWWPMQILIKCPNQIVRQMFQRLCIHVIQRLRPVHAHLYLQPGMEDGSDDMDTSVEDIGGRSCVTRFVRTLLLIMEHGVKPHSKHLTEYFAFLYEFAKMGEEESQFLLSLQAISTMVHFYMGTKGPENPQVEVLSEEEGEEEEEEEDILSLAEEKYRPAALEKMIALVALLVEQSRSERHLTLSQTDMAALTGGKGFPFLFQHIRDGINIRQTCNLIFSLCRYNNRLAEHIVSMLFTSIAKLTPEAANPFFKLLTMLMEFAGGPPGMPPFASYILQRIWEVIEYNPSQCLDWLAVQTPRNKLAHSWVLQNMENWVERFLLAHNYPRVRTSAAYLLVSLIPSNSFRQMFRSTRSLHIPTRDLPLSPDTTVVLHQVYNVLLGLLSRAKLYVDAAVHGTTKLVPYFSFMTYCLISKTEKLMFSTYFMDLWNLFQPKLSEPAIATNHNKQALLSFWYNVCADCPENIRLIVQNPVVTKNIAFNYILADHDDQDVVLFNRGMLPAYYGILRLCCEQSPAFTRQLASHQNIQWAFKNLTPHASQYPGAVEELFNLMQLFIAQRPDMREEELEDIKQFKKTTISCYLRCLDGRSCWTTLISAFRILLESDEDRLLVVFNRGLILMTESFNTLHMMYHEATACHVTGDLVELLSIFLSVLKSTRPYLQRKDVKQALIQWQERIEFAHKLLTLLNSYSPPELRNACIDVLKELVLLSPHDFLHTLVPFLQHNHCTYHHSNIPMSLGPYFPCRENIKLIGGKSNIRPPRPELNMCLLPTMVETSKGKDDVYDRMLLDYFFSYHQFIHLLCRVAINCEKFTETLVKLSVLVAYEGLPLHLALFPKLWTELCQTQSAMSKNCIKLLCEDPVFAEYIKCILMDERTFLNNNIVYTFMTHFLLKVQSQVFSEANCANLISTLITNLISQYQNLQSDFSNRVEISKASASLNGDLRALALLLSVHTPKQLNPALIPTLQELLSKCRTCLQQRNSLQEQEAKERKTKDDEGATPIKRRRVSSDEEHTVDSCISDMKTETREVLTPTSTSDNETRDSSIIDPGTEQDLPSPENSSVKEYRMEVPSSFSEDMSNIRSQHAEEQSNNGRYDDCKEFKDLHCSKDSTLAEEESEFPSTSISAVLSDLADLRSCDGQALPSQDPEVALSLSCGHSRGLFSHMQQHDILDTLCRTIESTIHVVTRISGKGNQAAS
Outline: (§1)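 Average log2 ratios of fragment over vehicle were obtained by unpaired t-test from global-median-normalised Spectronaut label-free quantities. Proteins with ≥2 unique peptides were included. HEK293T lysate (495 µg per sample) was treated in triplicate with fragment at 200 µM or vehicle for 3 h, then with Biotin-Ahx-Ub-VS at 0.5 µM final for 1 h, and labelled DUBs were NeutrAvidin-enriched and run by diaPASEF LC-MS/MS.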

[2] = biological target: T1, USP36 (UniProt Q9P275)
T1 sequence (whole entry): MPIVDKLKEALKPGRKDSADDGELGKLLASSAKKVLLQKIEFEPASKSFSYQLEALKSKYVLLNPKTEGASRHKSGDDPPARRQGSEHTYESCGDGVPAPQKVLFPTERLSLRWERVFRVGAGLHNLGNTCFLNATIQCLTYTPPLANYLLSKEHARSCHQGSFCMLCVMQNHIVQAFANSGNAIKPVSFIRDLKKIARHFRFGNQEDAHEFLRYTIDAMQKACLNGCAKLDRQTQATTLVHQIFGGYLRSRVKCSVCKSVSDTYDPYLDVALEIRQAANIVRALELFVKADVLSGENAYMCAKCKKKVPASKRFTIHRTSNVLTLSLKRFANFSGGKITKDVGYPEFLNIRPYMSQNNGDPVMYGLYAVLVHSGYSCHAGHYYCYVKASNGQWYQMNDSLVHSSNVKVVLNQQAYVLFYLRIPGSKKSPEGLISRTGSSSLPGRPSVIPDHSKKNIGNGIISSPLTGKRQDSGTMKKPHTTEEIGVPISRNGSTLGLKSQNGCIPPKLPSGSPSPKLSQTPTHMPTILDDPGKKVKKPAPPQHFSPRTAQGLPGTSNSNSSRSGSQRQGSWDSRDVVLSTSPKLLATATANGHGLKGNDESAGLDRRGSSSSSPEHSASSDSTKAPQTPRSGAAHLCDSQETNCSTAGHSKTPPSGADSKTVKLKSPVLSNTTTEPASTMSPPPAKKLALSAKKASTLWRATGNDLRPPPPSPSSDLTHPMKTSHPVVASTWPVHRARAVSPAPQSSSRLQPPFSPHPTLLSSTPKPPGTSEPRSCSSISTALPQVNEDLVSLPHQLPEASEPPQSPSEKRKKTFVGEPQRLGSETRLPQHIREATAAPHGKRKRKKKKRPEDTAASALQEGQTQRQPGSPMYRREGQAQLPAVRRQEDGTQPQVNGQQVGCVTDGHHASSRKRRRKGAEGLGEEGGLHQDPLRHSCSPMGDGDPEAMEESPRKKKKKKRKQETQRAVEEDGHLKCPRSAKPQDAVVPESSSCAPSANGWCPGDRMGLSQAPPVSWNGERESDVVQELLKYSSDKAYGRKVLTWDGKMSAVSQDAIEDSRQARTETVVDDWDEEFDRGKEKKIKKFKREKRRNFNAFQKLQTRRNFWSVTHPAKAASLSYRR
Outline: as §1

[3] = biological target: T2, USP38 (UniProt Q8NB14)
T2 sequence (whole entry): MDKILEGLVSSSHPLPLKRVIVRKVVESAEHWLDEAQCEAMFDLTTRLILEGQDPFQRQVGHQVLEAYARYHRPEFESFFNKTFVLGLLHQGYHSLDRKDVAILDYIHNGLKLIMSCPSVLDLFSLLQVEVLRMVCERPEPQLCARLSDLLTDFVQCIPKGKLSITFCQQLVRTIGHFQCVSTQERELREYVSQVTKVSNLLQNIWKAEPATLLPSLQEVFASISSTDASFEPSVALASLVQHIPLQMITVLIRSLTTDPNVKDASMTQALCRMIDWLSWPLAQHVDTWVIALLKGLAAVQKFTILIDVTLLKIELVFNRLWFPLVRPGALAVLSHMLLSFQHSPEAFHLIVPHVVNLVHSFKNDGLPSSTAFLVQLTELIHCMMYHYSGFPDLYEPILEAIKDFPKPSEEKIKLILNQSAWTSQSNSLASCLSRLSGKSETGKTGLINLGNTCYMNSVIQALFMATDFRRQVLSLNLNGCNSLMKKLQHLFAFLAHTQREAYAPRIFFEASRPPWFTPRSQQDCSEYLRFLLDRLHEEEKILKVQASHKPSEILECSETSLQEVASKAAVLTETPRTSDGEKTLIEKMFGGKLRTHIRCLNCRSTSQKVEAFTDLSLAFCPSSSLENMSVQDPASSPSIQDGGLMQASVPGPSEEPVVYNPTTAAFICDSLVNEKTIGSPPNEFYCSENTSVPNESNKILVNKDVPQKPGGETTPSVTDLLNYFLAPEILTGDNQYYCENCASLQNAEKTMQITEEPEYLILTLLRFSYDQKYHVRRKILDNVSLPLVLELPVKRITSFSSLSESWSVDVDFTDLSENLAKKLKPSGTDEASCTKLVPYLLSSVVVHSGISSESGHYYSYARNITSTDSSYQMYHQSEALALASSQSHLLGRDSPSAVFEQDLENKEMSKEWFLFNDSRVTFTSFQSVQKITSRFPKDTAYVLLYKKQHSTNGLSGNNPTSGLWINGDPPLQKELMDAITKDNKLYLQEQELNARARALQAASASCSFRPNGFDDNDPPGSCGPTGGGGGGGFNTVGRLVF
Outline: as §1

[4] = biological target: T3, USP39 (UniProt Q53GS9)
T3 sequence (whole entry): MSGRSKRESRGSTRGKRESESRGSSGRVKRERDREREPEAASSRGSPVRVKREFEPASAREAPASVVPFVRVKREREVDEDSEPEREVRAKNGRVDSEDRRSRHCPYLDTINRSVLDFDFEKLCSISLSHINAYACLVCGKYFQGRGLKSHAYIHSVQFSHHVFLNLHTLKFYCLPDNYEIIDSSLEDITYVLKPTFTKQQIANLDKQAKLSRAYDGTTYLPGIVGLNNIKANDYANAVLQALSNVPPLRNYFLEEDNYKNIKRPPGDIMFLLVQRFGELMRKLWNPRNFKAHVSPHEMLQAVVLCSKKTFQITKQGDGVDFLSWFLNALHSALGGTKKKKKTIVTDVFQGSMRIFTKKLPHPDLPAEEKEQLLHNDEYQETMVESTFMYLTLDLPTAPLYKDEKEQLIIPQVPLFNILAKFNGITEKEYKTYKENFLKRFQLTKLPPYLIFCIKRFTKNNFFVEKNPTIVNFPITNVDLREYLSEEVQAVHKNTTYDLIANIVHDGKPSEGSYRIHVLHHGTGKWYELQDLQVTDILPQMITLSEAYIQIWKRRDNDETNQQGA
Outline: as §1

[5] = biological target: T4, USP4 (UniProt Q13107)
T4 sequence (whole entry): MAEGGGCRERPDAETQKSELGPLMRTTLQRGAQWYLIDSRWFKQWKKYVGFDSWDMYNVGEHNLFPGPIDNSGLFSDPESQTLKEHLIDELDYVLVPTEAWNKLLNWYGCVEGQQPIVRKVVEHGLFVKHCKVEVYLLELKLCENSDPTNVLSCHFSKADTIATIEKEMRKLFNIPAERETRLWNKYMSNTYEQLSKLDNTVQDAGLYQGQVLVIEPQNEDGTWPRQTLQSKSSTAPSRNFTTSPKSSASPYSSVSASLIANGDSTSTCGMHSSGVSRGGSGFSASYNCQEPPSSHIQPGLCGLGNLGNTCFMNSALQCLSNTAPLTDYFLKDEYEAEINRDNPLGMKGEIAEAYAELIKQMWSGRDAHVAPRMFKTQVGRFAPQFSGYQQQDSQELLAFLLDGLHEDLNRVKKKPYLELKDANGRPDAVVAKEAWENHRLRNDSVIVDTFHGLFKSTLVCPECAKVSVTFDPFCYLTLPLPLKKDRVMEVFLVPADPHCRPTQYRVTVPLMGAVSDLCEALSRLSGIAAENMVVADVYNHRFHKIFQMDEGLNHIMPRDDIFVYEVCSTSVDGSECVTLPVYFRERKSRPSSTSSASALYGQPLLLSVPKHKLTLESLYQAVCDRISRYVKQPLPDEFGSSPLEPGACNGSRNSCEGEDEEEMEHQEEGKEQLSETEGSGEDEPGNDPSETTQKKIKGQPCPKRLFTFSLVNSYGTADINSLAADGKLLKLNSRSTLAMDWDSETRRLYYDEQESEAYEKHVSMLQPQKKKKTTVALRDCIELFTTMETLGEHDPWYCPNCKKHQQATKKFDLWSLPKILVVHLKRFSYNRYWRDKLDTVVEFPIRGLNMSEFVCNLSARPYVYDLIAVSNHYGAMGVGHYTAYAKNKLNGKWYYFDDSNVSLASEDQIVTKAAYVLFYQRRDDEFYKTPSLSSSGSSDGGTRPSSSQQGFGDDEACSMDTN
Outline: as §1

Measured: log2 ratio of Biotin-Ahx-Ub-VS probe labelling

CC(C)n1nccc1NC(=O)CCl
inactive: [1] -0.109 | [2] -0.0105 | [3] -0.0818 | [4] -0.252 | [5] -0.0708
